This note sets out measurements from PubChem BioAssay AID463188 (University of Pittsburgh Molecular Library Screening Center, 2010).

Assay [1] is described as follows: Nef-activated Hck kinase blockers, duplicate retest – biochemical, Z-Lyte FRET, 384-well, p-Tyr peptide counterscreen, confirmation (AID 463188). The following applies: Recombinant Hck-YEEI:Nef, Z-Lyte FRET kinase assay; measured here: p-Tyr peptide counterscreen; at 10 µM.
For assay [2], the target named is Tyrosine-protein kinase HCK (Homo sapiens) (UniProt P08631). Described as above. The note with it: Recombinant Hck-YEEI:Nef, Z-Lyte FRET kinase assay; at 10 µM; stronger effect = higher value.

SMILES strings stand for the structures. Among all 1,300 compounds or so, about 360 (28%) were called active.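 Rule for the calls: active = average inhibition of at least 50%, with Z-scores no higher than 3 in both the phospho-tyrosine peptide and fluorescence counterscreens; inactive = the rest.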 The entries come from a sample that favours actives as a whole.

Sequence of Tyrosine-protein kinase HCK (Homo sapiens) (P08631 whole entry, looked up): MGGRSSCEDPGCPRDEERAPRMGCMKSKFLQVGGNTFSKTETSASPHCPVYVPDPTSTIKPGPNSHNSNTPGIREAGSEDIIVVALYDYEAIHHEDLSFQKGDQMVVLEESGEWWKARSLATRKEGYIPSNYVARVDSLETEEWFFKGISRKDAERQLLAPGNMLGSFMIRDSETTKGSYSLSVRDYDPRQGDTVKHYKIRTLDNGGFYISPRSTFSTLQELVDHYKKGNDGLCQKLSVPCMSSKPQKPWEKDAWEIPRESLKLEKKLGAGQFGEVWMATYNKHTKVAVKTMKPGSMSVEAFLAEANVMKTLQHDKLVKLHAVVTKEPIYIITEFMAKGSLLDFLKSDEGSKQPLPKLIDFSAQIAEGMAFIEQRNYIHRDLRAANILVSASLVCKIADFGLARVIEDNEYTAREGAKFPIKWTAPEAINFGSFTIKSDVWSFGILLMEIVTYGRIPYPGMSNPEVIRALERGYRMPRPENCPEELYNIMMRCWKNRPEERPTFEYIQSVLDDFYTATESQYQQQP

For `O=C1NC(=O)N(Cc2ccco2)C(=O)/C1=C\c1ccc(-c2ccc(F)cc2)o1`, the z-score in assay [1] stood at 0.915. The inhibition in assay [2] was 68.2% (active).

For the molecule `COc1cc(Cn2c(N)c(C(=O)NCc3ccco3)c3nc4ccccc4nc32)cc(OC)c1OC`, the z-score in assay [1] was 25.8. The inhibition in assay [2] was 46.4% (inactive).
